Screening results as filed in PubChem BioAssay.
In the library only some 9.5% were active in any assay of this set; here they are far more common.
RE007 growth inh = less growth of the S. pombe RE007 Vpr strain | S. pombe RE007 Vpr strain, BacTiter-Glo ATP luminescence, 24 h | Potency, µM (doses to about 92.2 µM), for inactives: at the highest dose activity change, negative = less growth, usual class: inhibitors | 0.21% of 360,000 active; active = well fitted falling curve with a large enough effect; inconclusive = small, poorly fitted or top-dose-only effect; inactive = no such curve, though single readings can be large or run the other way; note: % is set by controls: 0 for no effect and ±100 for the full control effect; nearly all actives have a fitted effect of over 50% in size
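Fission yeast strain RE007, carrying one chromosomally integrated HIV-1 vpr copy, was seeded at OD 0.01 in PMG+AL medium with 23 nL pinned compound. After 24 h at 30 °C and 99% humidity, viability was read by BacTiter-Glo luminescence.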
Pf growth 96h = inhibits malaria parasite growth, 96 h; P. falciparum luciferase reporter growth, 96 h; 6.9% of 320,000 active; AID 504834; Potency, µM (doses to about 28.7 µM), without a hit: top-dose activity change, negative = inhibition, hits mostly inhibitors; active = well fitted inhibition curve with a large enough effect; inconclusive = small, poorly fitted or top-dose-only effect, or another doubt; inactive = no such curve, though single readings can be large or run the other way; note: % is set by controls: 0 for no effect and ±100 for the full control effect
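Plates of compound plus infected erythrocytes (2% hematocrit, 0.05% parasitemia final) incubate 96 hours, 37 C, 5% CO2. Detection reagent added; reduced luminescence from the parasites' luciferase reporter flags inhibition.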
SARS PLpro yeast = SARS-CoV PLP inhibition in yeast. S. cerevisiae expressing SARS-CoV PLpro, growth rescue. Potency, µM (titrated, usually from 32.9 µM), inactives show top-dose activity, positive = growth rescue, most hits filed as activators. 0.19% of 330,000 active. AID 485353; note: 0% is about no effect; nearly all actives have a fitted effect of over 55% in size
NS1 function inh = inhibitors of influenza NS1 protein function | 0.4% of 270,000 active | Potency, µM (doses to about 46.1 µM), for the others: top-dose activity, positive = more growth; note: actives are rising curves; nearly all actives have a fitted effect of over 50% in size
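Read-out: OD600 growth recovery of NS1-expressing budding yeast. Cells grown overnight at 30C in -URA glucose medium, washed, resuspended and diluted 1:100 in 2% galactose assay medium, pH 6.0. Same strain lacking NS1 served as positive control.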
Pf growth 48h = inhibits P. falciparum growth in the first generation, 48 h. P. falciparum luciferase growth in erythrocytes, 48 h. Potency, µM (top dose mostly 28.7 µM), for the others: at the highest dose activity change, negative = inhibition, usual class: inhibitors. 5.9% of 310,000 active; active = well fitted inhibition curve with a large enough effect; inconclusive = small, poorly fitted or top-dose-only effect, or another doubt; inactive = no such curve, though single readings can be large or run the other way; note: % is set by controls: 0 for no effect and ±100 for the full control effect
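Luciferase-expressing P. falciparum in infected erythrocytes (2% hematocrit, 0.1% parasitemia final) in RPMI 1640/0.5% Albumax were exposed to compound for 48 hours at 37 C, 5% CO2; growth read as luminescence.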
* marks the source's active call; other numbers are inactive results; ? = inconclusive; . = no result given; [ ] = dose if it differs, or a comment. Unless noted, calls come from the whole dose curve. Potency is the fitted concentration of half-maximal effect.

SMILES | RE007 growth inh | Pf growth 96h | SARS PLpro yeast | NS1 function inh | Pf growth 48h
O=C1NC[C@@H](CCCCN2CCN(CCc3ccc(O)cc3)C(=O)C2=O)N(Cc2ccccc2)C1=O | 2% | . | . | . | .
CCOC(=O)c1ccc(NC(=O)CSc2nc3c(c(=O)n2C)SC(C)C3)cc1 (stereo not drawn) | 7% | ? | -1% | -92% | .
Cc1ccc(C(=O)Nc2ncccc2C)cc1S(=O)(=O)N1CCCCC1 | -8% | -17% | 2% | . | ?
COc1cc(NC(=O)c2cccs2)c(C(=O)OCC(=O)c2cc(C)n(-c3ccc(F)cc3)c2C)cc1OC | -4% | 2.6µM* | 5% | 11% | 94%
O=C(NCc1ccccc1F)C1CCCN1S(=O)(=O)c1ccc(F)cc1 (stereo not drawn) | 4% | 10% | 0% | 10% | -11%
CCOC(=O)c1c(S(=O)(=O)Nc2ccc(C)cn2)c(C)n(C)c1C | 11% | 10µM* | 7% | -5% | 17%
O=C(Nc1ccccc1)c1cc([N+](=O)[O-])ccc1NCc1cccnc1 | -18% | ? | 19% | -21% | ?
O=[N+]([O-])c1ccc(C[n+]2cccc(O)c2)cc1 | -5% | 50% | -6% | . | 22%
Cc1[nH]n(-c2ccc([N+](=O)[O-])cc2)c(=O)c1C=NCCN1CCN(C(=O)c2ccc(F)cc2)CC1 | -11% | ? | -6% | 2% | .
Cc1ccc(-c2nc(C(=O)NCCCN3CCOCC3)cc3c2[nH]c2ccccc23)cc1 | -6% | 6.6µM* | -7% | -8% | 5.9µM*
O=C(COC(=O)c1ccc(S(=O)(=O)N2CCCCC2)cc1)NCc1ccc(F)cc1 | -17% | 9% | -2% | . | ?
c1ccc(Nc2nnc(SCc3cccc4ccccc34)s2)cc1 | 8% | 8.3µM* | -6% | -1% | .
Cc1cc(C)nc(NNC(=O)c2ccccc2O)n1 | 6% | -23% | 0% | 3% | 11%
COc1ccccc1-c1cc(C(F)(F)F)nc(S(=O)(=O)CCCC(=O)NCc2ccc(F)cc2)n1 | -10% | 2.9µM* | -6% | . | ?
COc1ccc(CN2CC(=O)N(c3ccccc3C)C2=S)cc1OC | 1% | 96% | 1% | . | 9.3µM*
C[C@H](NC(=O)[C@@H]1CSC2c3ccccc3C(=O)N21)C(=O)NC1CCCC1 (stereo partly drawn) | 12% | -13% | -3% | 1% | -17%
NC(=O)c1cccc(Nc2nc(C(N)C3CCCCC3)cs2)n1 (stereo not drawn) | -20% | . | . | . | .
CN(CC(=O)N1CCN(Cc2ccccc2)CC1)S(=O)(=O)c1cccc2nsnc12 | 0% | 4.1µM* | -5% | . | -2%
C(=N\N(c1ccccc1)c1ccccc1)/c1ccc(N2CCOCC2)s1 | 11% | 8.3µM* | -9% | ? | ?
O=C(CCc1nnc2ccc(NCc3ccco3)nn12)N1CCN(c2ccccc2F)CC1 | 3% | 9.3µM* | 0% | 10% | -5%
CCCC(=O)Nc1nc(C)c(-c2csc(Nc3ccc(Cl)cc3)n2)s1 | 4% | ? | -16% | ? | 0.83µM*
O=C(O)/C=C/C(=O)OC1CC2CCC1C2 (stereo not drawn) | 2% | 5% | 0% | 1% | -2%
O=C(Nc1nnc([C@@H]2C[C@H](O)[C@@H](CO)O2)s1)Nc1ccccc1F | 0% | . | . | . | .
CCCn1c(C(O)c2cccc(OC)c2)nc2ccccc21 (stereo not drawn) | 0% | -11% | 2% | 10% | ?
Cc1cccc(NC(=O)C2CCN(C(=O)N3CCOc4ccccc43)CC2)c1C | -12% | 15µM* | 0% | -5% | ?
SMILES | RE007 growth inh | Pf growth 96h | SARS PLpro yeast | NS1 function inh | Pf growth 48h
O=C1C=CC(=O)N1c1ccc2c(c1)Cc1cc(F)ccc1-2 | 2.8µM* | . | . | . | .
Cc1cc(NC(=O)CSCC(=O)Nc2cc(C(F)(F)F)ccc2N2CCCCC2)no1 | -17% | . | . | . | .
Cc1cc(C)c2cc(C(c3nnnn3C3CCCC3)N3CCOCC3)c(=O)[nH]c2c1 (stereo not drawn) | -2% | 0% | 3% | ? | ?
CC(C)(c1ccc(O)c([N+](=O)[O-])c1)c1ccc(O)c([N+](=O)[O-])c1 | -9% | . | . | . | .
Cc1ccc(NC(=O)/C(C#N)=C/c2ccc(C)s2)c(C)c1 | -3% | 5% | 11% | 1% | .
O=C(OCc1c(-c2ccccc2)ncc2ccccc12)N1CCOCC1 | -2% | ? | 2% | . | -8%
Cc1cc(=O)oc2c(C)c(OC(C)C(=O)NCC3CCC(C(=O)O)CC3)ccc12 (stereo not drawn) | -2% | 1% | 4% | 7% | 4%
COc1ccc(CN2CCN(C(c3ccc(F)cc3)c3ccc(F)cc3)CC2)c(OC)c1OC | 3% | 6.7µM* | . | . | 9.5µM*
Cc1nc2cc(C(F)(F)F)ccc2n1C1CCN(CC(=O)NC(C)(C)C)CC1 | -19% | 1% | -2% | -18% | 9.3µM*
COCCN=C1N[C@@H](c2cccc(C(F)(F)F)c2)C(C(=O)OC)=C(C)N1Cc1ccccc1 | -1% | 4.7µM* | -3% | 3% | ?
Cn1cc(/C=N/NC(N)=S)c2ccccc21 | -21% | ? | 21% | 4% | 2%
CCCCn1cnc2c(SC)ncnc21 | . | . | . | -5% | .
CCOc1ccccc1NS(=O)(=O)N(C)C | 4% | 13µM* | -3% | 0% | .
CC[C@]1(O)CC2CN(CCc3c([nH]c4ccccc34)[C@@](C(=O)OC)(c3cc4c(cc3OC)N(C)[C@H]3[C@@](O)(C(=O)OC)[C@H](OC(C)=O)[C@]5(CC)C=CCN6CC[C@]43[C@@H]65)C2)C1 (stereo partly drawn) | . | 0.85µM* | . | . | 0.48µM*
CC(=O)Cn1c(CN2CCCC2)nc2ccccc2c1=O | -16% | 35% | -2% | . | 10%
Cc1cccn2c(=O)c(/C=C(\C#N)S(=O)(=O)c3ccccc3)c(N3CCN(Cc4ccccc4)CC3)nc12 | -3% | 15µM* | 3% | 14% | ?
COc1cc(CNC[C@H]2O[C@@H](n3ccc(N)nc3=O)[C@H](O)[C@@H]2O)ccc1OCc1cccc(Cl)c1 | -17% | . | . | . | .
CCOC(=O)c1c(C)[nH]c(C(=O)CSc2nnc(C3CC3)n2N)c1C | -8% | . | 14% | 4% | 0.33µM*
CCCNc1nc2nc3ccccn3c(=O)c2cc1C(=O)NCCN1CCOCC1 | -31% | 11% | 1% | 8% | 15µM*
COc1ccc([C@@H](Nc2ncccn2)c2cc3c(cc2O)OCO3)cc1 | . | . | . | 5% | .
COC(=O)[C@]12CCCCC=C1N(Cc1ccc(Cl)cc1Cl)C(=O)[C@H](CC(=O)N1CCOCC1)C2 | 17% | . | . | . | .
Cc1c(Cc2ccccc2)c(=O)oc2cc(OCC(=O)NCC3CCC(C(=O)O)CC3)ccc12 (stereo not drawn) | -11% | 12µM* | 2% | -8% | ?
